{
  "source": "PubChem BioAssay AID1645875",
  "about": "(National Center for Advancing Translational Sciences (NCATS), 2021)",
  "note": "Values joined by “and” are separate entries in the source; they are usually repeats but may differ in a detail not shown here. Identical values can stand only once. Results filed as inconclusive are left out. Active and inactive are the calls of the source. Calls come from the whole dose curve; as a rule, active = well fitted inhibition curve with a large enough effect; inconclusive = small, poorly fitted or top-dose-only effect; inactive = no such curve, though single readings can be large or run the other way.",
  "data": [
    {"biological_target": "N-terminal Xaa-Pro-Lys N-methyltransferase 1 (Homo sapiens) (UniProt Q9BV86)", "sequence (Q9BV86 whole entry, looked up)": "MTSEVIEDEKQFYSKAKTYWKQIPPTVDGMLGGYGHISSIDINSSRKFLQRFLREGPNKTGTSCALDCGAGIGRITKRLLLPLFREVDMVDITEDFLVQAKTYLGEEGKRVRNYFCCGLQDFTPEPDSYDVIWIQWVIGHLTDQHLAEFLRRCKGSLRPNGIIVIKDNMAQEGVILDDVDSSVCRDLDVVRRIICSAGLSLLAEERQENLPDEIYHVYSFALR", "assay": "Orthogonal qHTS for Inhibitors of N-terminal methyltransferase 1 (NTMT1): ThioGlo Assay", "conditions": "NTMT1 SAHH-coupled ThioGlo fluorescence, 30 min; series mostly up to 84.5 µM", "description": "Assay Submitter (PI): Rong Huang Ph.D. Purdue University, West Lafayette, IN 47907 The N-terminal methytransferase 1 is the first methyltransferase that methylates protein alpha-N-amines and plays an important role in regulating cell mitosis, chromatin interactions and DNA repair. It is observed to be over-expressed in various cancer patient tissues like malignant melanoma and colorectal cancer tissues. Knockdown of NTMT1 in cancer cells causes cell mitotic defects and enhances sensitivity to DNA damaging chemotherapeutics. […] These critical cellular processes in which NTMT1 is implicated, coupled with emerging links to cellular dysfunction, strengthen the inference that NTMT1 is a compelling novel anticancer target. Progress have been made in understanding the molecular properties of NTMT1 and the biological consequences of protein alpha-N-terminal methylation, but there are no specific small molecule probes available for NTMT1 to fully characterize its MTase activity. To address this unmet need, a panel of assay is created and established to enable quantitative high-throughput screening (qHTS) for novel, potent, and selective small molecule NTMT1 inhibitors. Two orthogonal qHTS that use different reagents (ThioGlo vs. MTaseGlo) are developed for primary robotic screening against the NCATS chemical library of more than 400,000 small molecules. Identified inhibitors are reacquired, validated, and further characterized. […] Early Translation Branch (ETB) National Center for Advancing Translational Sciences (NCATS) National Institute of Health (NIH)\nMaterials: NTMT1 enzyme, substrate SPKRIA, control peptide RCC1-6 is provided by the Huang laboratory. MTaseGlo Assay: PROTOCOL TABLE; SEQUENCE No. (e.g., 1, 2, 3, etc.); […] (e.g., Cells, Incubation, Reagent, etc.); VALUE; DESCRIPTION 1; Enzyme; 3 uL; Dispense enzyme mixture (final concentrations of 125 nM NTMT1) into Greiner 1536-well black / solid bottom assay plate (Greiner Bio One, Monroe, NC). 2; Compounds; 23 nL; Compounds (at various concentration) and 1uM final concentration of RCC1-6 (SPKRIA) control were transferred via a Kalypsys Pin Tool (Wako USA) equipped with a 1536-slotted pin array (Wako Automation, Richmond, VA). 3; Incubation; 1 min; Incubate at room temperature. 4; Substrate; 1 uL; Dispense 1 uL of substrate solution (100uM SAM, 10uM SAHH, 15uM ThioGlo3 final concentration) was added to the wells bringing the final assay volume to 4uL. The assay plate was covered with metal lids. 5; Detection; Fluorescence; Initial fluorescence readout (background signal) was detected using the ViewLux microplate imager with an excitation filter of 340 nm and 450 nm emission filter. 6; Incubation; 30 min; Assay plates were incubation at room temperature in the dark. 7; Detection; Fluorescence; Final fluorescence readout was detected using the ViewLux microplate imager with an excitation filter of 340 nm and 450 nm emission filter. The data was normalized to the background fluorescence.", "values": [
      {"smiles": "CN(C)CCCC1(c2ccc(F)cc2)OCc2cc(C#N)ccc21", "note": "(stereo not given)", "Potency": "inactive"},
      {"smiles": "CNC(=O)c1ccccc1Nc1cc(Nc2ccc(N3CCOCC3)cc2OC)ncc1C(F)(F)F", "Potency": "8.79 µM (active)"},
      {"smiles": "COc1cc2c(NC3CCN(C(C)C)CC3)nc(N3CCCCC3)nc2cc1OCCOCCN(C)C", "Potency": "34.5 µM (active)"},
      {"smiles": "COc1c(C(C)C)c(O)c(O)c2c1C(OC)[C@H]1OC(=O)[C@@]23CCCC(C)(C)[C@H]13", "note": "(stereo not given in full)", "Potency": "6.1 µM (active)"},
      {"smiles": "CN(C)c1ccc(Nc2nc(N)n(C(=O)c3c(F)cccc3F)n2)cc1", "Potency": "4.94 µM (active)"},
      {"smiles": "CC/C(=C(\\c1ccccc1)c1ccc(OCCN(C)C)cc1)c1ccccc1", "Potency": "inactive"},
      {"smiles": "O=C(O)c1ccnc2cc(-c3nc4ccccc4n3CCN3CCCCC3)sc12", "Potency": "55.5 µM (active)"},
      {"smiles": "COc1cc2nc(N3CCN(C(=O)c4ccco4)C4CCCCC43)nc(N)c2cc1OC", "note": "(stereo not given)", "Potency": "55.5 µM (active)"},
      {"smiles": "COc1cc2c(NC3CCN(CC4CCCCC4)CC3)nc(N3CCCN(C(C)C)CC3)nc2cc1OCCCN1CCCCC1", "Potency": "12.3 µM (active)"},
      {"smiles": "CCNC(=O)c1noc(-c2cc(C(C)C)c(O)cc2O)c1-c1ccc(CN2CCOCC2)cc1", "Potency": "inactive"},
      {"smiles": "O=C([C@@H]1CCCN(c2ccc3[nH]c(C4(n5cc(Cl)cn5)CC4)nc3n2)C1)N1CCCC1", "Potency": "22.1 µM (active)"},
      {"smiles": "Cc1cc2c(c(=O)[nH]1)OC(C(O)CC(C)C)O2", "note": "(stereo not given)", "Potency": "19.7 µM (active)"},
      {"smiles": "C#Cc1cccc(Nc2ncnc3cc(OC)c(OCCCCCCC(=O)NO)cc23)c1", "Potency": "22.1 µM (active)"},
      {"smiles": "COc1cc2c(NC3CCN(C(C)C)CC3)nc(N3CCCN(CC4CCCCC4)CC3)nc2cc1OCCCN1CCCCC1", "Potency": "inactive"},
      {"smiles": "Cc1cc2c(C(C)C)c(O)c(O)c(C=O)c2c(O)c1-c1c(C)cc2c(C(C)C)c(O)c(O)c(C=O)c2c1O", "Potency": "38.8 µM (active)"},
      {"smiles": "O=C(O)c1ccc(Cc2c(-c3cccc(-c4ccccc4)c3)[nH]n(-c3nc(C(=O)O)cs3)c2=O)cc1", "Potency": "inactive"},
      {"smiles": "O=C(Nc1ccc(S(=O)(=O)C(F)(F)F)cc1)C1=CCN(c2ncccc2C(F)(F)F)CC1", "Potency": "inactive"},
      {"smiles": "COc1ccc(C2=Nn3c(nnc3-c3ccccc3F)SC2)cc1OC1CCCC1", "Potency": "inactive"},
      {"smiles": "Nc1ccc(C(=O)Nc2cccc(-c3nc(N4CCOCC4)c4oc5ncccc5c4n3)c2)cn1", "Potency": "22.1 µM (active)"},
      {"smiles": "O=C(NCCN1CCCC1)c1cc(-c2ccc(CN3CCOCC3)cc2)nc2ccc(F)cc12", "Potency": "24.1 µM (active)"},
      {"smiles": "COc1cc2c(NC3CCN(CC4CCCCC4)CC3)nc(N3CCCN(C)CC3)nc2cc1OCCOCCN(C)C", "Potency": "inactive"},
      {"smiles": "Cc1ccc(NC(=O)N2CCN(c3nc(N)nc4sc(-c5cccnc5)nc34)CC2)cc1", "Potency": "24.8 µM (active)"},
      {"smiles": "FC(F)(F)c1cccc(N2CCN(C(=S)Nc3ccccn3)CC2)c1", "Potency": "1.54 µM (active)"},
      {"smiles": "Nc1ncnc2c1nc(N)n2[C@@H]1O[C@H](CO)[C@@H](O)[C@H]1O", "Potency": "27.8 µM (active)"},
      {"smiles": "COc1ccc2nc(-c3cc(OC)c(OC)c(OC)c3)cc(C(=O)NCC(=O)Nc3ccc(C(C)=O)cc3)c2c1", "Potency": "31.2 µM (active)"},
      {"smiles": "COc1c(C)c(C(=O)c2ccc(N)c(C(=O)O)c2)n2ccccc12", "Potency": "1.97 µM (active) and 1.75 µM (active)"},
      {"smiles": "CC(C)c1cc(CNc2nc(Nc3cc(C4CC4)[nH]n3)cc(N3CCN(C)CC3)n2)on1", "Potency": "7.84 µM (active)"},
      {"smiles": "COc1cc2c(NC3CCN(C4CCCCC4)CC3)nc(N3CCCCC3)nc2cc1OCCOCCN(C)C", "Potency": "43.5 µM (active)"},
      {"smiles": "CCn1c(=O)c(-c2ccn[nH]2)cc2c(C)nc(N)nc21", "Potency": "49.4 µM (active)"},
      {"smiles": "COc1cc2c(NC3CCN(C4CCCCC4)CC3)nc(N3CCCN(C)CC3)nc2cc1OCCCN1CCCCC1", "Potency": "43.5 µM (active)"},
      {"smiles": "OCCn1cc(-c2cnc3nnn(Cc4ccc5ncccc5c4)c3n2)cn1", "Potency": "17.5 µM (active)"},
      {"smiles": "COc1cc(N2CCC(O)CC2)ccc1Nc1nc(Nc2ccccc2S(=O)(=O)C(C)C)c2[nH]cnc2n1", "Potency": "19.7 µM (active)"},
      {"smiles": "COc1cc2c(NC3CCN(C4CCCCC4)CC3)nc(N3CCCN(C)CC3)nc2cc1OCCOCCN(C)C", "Potency": "43.5 µM (active)"},
      {"smiles": "c1cc(CN2CCCCC2)cc(OCCCNc2nc3ccccc3s2)c1", "Potency": "inactive"},
      {"smiles": "Cc1cccc(/C=C/c2ccccc2)n1", "Potency": "inactive"},
      {"smiles": "NCCOc1cc(C(=O)Nc2cc(OCCN)c3ccccc3n2)nc(C(=O)Nc2cc(OCCN)c3ccccc3n2)c1", "Potency": "19.4 µM (active)"},
      {"smiles": "Clc1ccc(Nc2nnc(Cc3ccncc3)c3ccccc23)cc1", "Potency": "62.2 µM (active)"},
      {"smiles": "COc1ccc2cc3c(NC(=O)c4ccco4)nn(C)c3nc2c1", "Potency": "49.4 µM (active)"},
      {"smiles": "COc1cc2c(NC3CCN(C(C)C)CC3)nc(N3CCCCC3)nc2cc1OCCCN1CCCCC1", "Potency": "inactive"},
      {"smiles": "COc1cc(CCc2ccc(OCC=C(C)C)cc2)cc(OC)c1OC", "Potency": "inactive"}
    ]}
  ]
}
